About 8,800 targets were measured; listed, in parts, are those with a hit and a random draw of the rest. About 0.5% of all pairs of compound and target were hits. A number with no mark means an inactive call.

What all share (experiment): log2 fold change, soluble protein after heating vs DMSO (PISA); higher = thermal stabilisation; K562 lysate, 10 uM; active = over 0.2 and 3.5 SD of the protein, either way, in both replicates (recomputed)
Compound in assay [1]: C1=CC=C(C=C1)[C@H](COC2=CC3=C(C=C2)NC(=O)N3)NC(=O)C4=CC=CN(C4=O)CC5=CC(=C(C=C5)F)F
An outline of the steps:
(§1)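 To prepare the extract, K562 pellets were dounce-homogenised in PBS pH 7.4 with 1 mM MgCl2, giving crude material at 1 mg/mL protein. This was treated with 10 μM compound for 30 min, then heated in aliquots for 3 min over 48°C-58°C before pooling and addition of NP-40 to 0.5% at 4°C. Centrifugation at 21,000xg for 90 min left soluble protein in the supernatant, which TMTpro 16plex LC-MS/MS quantified with equalised channel sums. Results are log-two fold changes in thermal stability compared with solvent controls, from duplicates.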

Compound in assay [2]: CC1=C(SC2=C1C(=N[C@H](C3=NN=C(N32)C)CC(=O)N)C4=CC=C(C=C4)Cl)C
The procedure, abridged:
as §1

Compound in assay [3]: CC1=C2C(=CC=C1)N=C(N(C2=O)C3=CC=CC=C3C)CN4C=NC5=C(N=CN=C54)N
An outline of the steps: as §1

Compound in assay [4]: Cc1sc2c(c1C)C(c1ccc(Cl)cc1)=N[C@@H](CC(=O)OC(C)(C)C)c1nnc(C)n1-2
An outline of the steps: as §1

Compound in assay [5]: c1ccc([C@@H]2C[C@H]2NC2CCNCC2)cc1
The procedure, abridged:
as §1

Chain of UniProt Q9BRS2 (Q9BRS2 whole entry, looked up): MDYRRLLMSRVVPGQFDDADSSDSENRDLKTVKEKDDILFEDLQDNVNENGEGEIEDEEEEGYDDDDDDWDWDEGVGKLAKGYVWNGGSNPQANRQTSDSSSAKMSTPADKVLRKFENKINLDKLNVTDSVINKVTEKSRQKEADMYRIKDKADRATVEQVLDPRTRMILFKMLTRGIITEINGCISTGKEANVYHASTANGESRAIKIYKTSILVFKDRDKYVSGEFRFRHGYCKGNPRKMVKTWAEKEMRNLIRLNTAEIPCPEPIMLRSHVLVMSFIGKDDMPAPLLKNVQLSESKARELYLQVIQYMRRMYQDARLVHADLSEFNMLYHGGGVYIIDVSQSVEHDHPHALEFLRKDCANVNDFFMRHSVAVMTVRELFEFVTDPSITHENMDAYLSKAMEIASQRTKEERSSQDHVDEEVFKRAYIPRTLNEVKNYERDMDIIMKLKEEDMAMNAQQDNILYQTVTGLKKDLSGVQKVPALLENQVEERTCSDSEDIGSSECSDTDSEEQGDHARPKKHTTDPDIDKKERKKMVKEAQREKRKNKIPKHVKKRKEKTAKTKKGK
Chain of UniProt Q99643 (Q99643 whole entry, looked up): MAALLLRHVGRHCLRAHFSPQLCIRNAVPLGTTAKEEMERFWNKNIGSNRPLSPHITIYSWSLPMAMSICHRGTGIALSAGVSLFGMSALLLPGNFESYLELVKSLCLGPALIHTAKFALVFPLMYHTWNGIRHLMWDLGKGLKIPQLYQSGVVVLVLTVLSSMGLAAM
Chain of UniProt Q04864 (Q04864 whole entry, looked up): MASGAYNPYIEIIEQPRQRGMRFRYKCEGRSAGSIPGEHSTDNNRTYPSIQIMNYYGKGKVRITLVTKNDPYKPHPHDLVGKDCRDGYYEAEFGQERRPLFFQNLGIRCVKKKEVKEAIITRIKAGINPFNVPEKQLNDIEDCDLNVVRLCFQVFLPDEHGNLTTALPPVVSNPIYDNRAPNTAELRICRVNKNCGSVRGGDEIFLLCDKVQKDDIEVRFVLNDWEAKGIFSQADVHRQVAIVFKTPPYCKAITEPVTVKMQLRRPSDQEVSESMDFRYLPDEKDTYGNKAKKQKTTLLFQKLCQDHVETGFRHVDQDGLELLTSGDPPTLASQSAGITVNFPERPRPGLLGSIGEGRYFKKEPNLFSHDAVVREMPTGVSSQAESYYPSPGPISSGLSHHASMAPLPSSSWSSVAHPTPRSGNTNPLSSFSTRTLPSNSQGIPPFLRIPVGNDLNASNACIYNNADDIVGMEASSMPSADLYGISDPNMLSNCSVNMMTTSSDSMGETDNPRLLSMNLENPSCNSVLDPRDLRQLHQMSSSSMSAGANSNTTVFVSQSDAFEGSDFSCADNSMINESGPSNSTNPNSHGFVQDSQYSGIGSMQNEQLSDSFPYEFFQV
Chain of UniProt Q9BWF3 (Q9BWF3 whole entry, looked up): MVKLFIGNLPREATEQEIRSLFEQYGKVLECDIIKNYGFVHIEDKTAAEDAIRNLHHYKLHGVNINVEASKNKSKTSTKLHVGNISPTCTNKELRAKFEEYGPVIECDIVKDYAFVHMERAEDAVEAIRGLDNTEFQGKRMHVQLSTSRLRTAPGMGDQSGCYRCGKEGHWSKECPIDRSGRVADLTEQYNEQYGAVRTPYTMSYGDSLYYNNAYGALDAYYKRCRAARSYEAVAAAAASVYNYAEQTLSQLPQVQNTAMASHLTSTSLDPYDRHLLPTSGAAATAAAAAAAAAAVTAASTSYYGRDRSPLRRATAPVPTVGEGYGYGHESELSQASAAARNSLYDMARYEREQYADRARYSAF
Chain of UniProt Q13530 (Q13530 whole entry, looked up): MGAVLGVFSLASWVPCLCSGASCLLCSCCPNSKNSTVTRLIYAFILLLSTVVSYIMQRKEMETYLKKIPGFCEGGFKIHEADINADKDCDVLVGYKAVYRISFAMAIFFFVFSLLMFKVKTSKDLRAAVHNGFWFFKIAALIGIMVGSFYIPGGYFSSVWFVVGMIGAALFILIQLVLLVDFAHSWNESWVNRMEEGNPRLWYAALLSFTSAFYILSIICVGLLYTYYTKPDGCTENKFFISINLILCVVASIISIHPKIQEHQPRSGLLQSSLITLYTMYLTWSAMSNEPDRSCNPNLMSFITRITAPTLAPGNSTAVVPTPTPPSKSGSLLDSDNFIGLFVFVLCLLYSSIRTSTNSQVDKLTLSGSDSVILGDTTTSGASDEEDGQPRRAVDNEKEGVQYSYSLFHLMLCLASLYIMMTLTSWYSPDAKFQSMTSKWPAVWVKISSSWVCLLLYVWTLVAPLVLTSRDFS
Chain of UniProt Q99708 (Q99708 whole entry, looked up): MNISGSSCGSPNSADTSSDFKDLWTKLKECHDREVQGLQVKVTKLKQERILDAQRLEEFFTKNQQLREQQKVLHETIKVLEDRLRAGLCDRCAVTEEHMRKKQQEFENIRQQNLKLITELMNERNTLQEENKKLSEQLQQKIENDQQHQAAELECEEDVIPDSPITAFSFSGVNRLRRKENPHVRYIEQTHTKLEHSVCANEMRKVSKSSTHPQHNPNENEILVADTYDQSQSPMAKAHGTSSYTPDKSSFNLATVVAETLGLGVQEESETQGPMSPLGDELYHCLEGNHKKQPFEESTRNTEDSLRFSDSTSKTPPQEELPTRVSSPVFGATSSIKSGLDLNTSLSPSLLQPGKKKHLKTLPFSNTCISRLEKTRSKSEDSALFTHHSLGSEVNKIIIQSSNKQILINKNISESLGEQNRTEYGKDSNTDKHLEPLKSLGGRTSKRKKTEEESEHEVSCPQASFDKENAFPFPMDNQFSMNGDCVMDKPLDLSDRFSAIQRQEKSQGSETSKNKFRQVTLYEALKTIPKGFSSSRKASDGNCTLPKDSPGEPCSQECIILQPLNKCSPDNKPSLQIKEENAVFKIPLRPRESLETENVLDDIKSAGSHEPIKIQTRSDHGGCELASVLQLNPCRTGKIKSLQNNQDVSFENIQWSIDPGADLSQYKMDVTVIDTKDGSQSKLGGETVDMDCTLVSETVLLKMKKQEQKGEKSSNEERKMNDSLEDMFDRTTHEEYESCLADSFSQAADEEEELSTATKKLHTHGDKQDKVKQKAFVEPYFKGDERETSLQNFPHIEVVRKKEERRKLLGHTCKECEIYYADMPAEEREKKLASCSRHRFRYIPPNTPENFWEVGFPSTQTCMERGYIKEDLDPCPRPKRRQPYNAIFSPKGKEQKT
Chain of UniProt P31040 (P31040 whole entry, looked up): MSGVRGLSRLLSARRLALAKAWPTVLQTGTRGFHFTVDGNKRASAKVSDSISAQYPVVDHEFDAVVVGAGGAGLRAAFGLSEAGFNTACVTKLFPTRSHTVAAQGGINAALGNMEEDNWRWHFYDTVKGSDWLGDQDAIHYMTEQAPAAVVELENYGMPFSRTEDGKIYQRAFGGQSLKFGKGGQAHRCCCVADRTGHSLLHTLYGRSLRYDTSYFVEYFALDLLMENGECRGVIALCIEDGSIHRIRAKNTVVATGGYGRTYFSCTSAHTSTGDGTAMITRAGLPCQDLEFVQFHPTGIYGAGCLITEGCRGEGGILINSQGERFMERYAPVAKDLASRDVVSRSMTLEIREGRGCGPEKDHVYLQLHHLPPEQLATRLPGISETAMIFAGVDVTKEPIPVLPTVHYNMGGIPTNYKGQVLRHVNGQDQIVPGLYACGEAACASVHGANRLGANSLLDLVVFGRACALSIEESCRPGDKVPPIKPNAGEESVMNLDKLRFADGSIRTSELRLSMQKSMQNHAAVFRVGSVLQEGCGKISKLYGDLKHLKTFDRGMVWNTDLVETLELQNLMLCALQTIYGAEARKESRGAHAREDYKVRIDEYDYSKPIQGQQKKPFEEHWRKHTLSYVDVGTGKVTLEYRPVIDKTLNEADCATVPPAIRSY
Chain of UniProt O75150 (O75150 whole entry, looked up): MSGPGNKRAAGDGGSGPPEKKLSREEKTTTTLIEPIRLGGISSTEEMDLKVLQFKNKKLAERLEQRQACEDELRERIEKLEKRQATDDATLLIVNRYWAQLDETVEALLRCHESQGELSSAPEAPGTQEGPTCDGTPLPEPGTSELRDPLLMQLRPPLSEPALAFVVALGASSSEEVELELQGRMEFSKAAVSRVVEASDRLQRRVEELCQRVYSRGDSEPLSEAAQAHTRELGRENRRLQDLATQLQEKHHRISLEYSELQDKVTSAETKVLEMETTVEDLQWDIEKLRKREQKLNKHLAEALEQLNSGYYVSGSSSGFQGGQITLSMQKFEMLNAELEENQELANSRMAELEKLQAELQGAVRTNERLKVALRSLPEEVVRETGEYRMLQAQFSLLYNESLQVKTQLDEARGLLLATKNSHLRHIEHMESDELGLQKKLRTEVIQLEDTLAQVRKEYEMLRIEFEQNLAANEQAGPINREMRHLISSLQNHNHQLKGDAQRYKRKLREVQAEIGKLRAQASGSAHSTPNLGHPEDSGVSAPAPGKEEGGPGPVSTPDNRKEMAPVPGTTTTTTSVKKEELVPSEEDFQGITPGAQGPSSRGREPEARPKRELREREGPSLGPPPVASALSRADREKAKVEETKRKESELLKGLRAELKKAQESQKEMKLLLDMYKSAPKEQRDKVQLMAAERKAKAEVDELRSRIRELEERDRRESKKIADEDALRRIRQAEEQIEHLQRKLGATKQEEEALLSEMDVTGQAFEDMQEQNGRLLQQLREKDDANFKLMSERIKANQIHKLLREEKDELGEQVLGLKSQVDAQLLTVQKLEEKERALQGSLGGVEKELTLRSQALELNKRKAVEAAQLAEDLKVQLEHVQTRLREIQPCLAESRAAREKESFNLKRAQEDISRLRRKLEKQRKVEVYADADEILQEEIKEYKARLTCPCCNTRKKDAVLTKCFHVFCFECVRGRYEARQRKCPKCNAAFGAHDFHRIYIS
Chain of UniProt Q96K19 (Q96K19 whole entry, looked up): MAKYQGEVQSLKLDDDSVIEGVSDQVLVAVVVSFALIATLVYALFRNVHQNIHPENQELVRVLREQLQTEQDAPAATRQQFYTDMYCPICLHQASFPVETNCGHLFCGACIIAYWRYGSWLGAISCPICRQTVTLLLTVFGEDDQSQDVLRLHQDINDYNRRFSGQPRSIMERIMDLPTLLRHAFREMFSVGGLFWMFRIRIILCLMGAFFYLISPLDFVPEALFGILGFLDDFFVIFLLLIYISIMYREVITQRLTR

On to SERINC3 (UniProt Q13530), for which the log2 fold change in assay [1] is 0.109; in assay [2], -0.016; in assay [3], 0.028; in assay [4] it was -0.056; in assay [5], -0.175.

Take SDHC (UniProt Q99643): the log2 fold change in assay [1] is -0.045; in assay [2], -0.016; in assay [3], 0.035; in assay [4], -0.085; in assay [5], -0.09.

RANBP6 (UniProt O60518): the log2 fold change in assay [1] is 0.013; in assay [2], -0.047; in assay [3], 0.046; in assay [4], 0.074; in assay [5] it was 0.005.

On to REL isoform 2 (UniProt Q04864), for which the log2 fold change in assay [1] is 0.017; in assay [2], 0; in assay [3] it was -0.003; in assay [4], 0.031; in assay [5], 0.03.

Consider RBSN (UniProt Q9H1K0), for which the log2 fold change is 0.031 in assay [1]; 0.076 in assay [2]; 0.087 in assay [3]; 0.117 in assay [4]; -0.019 in assay [5].

As to RPS26P11 (UniProt Q5JNZ5), the log2 fold change in assay [1] was -0.001; in assay [2], 0.031; in assay [3], 0.05; in assay [4] it was -0.033; in assay [5], -0.31 (active).

Consider RNF170 (UniProt Q96K19), for which the log2 fold change in assay [1] is -0.097; in assay [2] it was -0.115; in assay [3] it was 0.149; in assay [4], 0.285; in assay [5], -0.026.

As to RBBP8 isoform 2 (UniProt Q99708), the log2 fold change was -0.031 in assay [1]; -0.133 in assay [2]; 0.093 in assay [3]; 0.046 in assay [4]; -0.014 in assay [5].

For SDHA (UniProt P31040), the log2 fold change was 0.114 in assay [1]; -0.012 in assay [2]; -0.012 in assay [3]; 0.005 in assay [4]; -0.007 in assay [5].

As for RBM4 (UniProt Q9BWF3), the log2 fold change was 0 in assay [1]; 0.016 in assay [2]; 0.022 in assay [3]; 0.03 in assay [4]; -0.007 in assay [5].

Regarding RIOK1 (UniProt Q9BRS2), the log2 fold change in assay [1] was -0.026; in assay [2], -0.031; in assay [3] it was -0.003; in assay [4], -0.006; in assay [5], -0.015.

RNF40 (UniProt O75150): the log2 fold change in assay [1] is 0; in assay [2], -0.02; in assay [3], 0.007; in assay [4] it was -0.003; in assay [5], 0.041.

RCAN1 (UniProt P53805): the log2 fold change is 0.141 in assay [1]; -0.074 in assay [2]; -0.063 in assay [3]; -0.026 in assay [4]; 0.026 in assay [5].

For the target RXRB isoform 3 (UniProt P28702), the log2 fold change in assay [1] is -0.214; in assay [2], -0.018; in assay [3] it was -0.151; in assay [4], -0.057; in assay [5], 0.06.

With RFC2 (UniProt P35250), the log2 fold change is -0.009 in assay [1]; 0.006 in assay [2]; -0.008 in assay [3]; 0.043 in assay [4]; -0.033 in assay [5].

On to RPL31 (UniProt P62899), for which the log2 fold change in assay [1] was 0.016; in assay [2] it was 0.013; in assay [3], -0.027; in assay [4], 0.041; in assay [5], -0.022.

RAD17 (UniProt O75943): the log2 fold change in assay [1] is -0.031; in assay [2] it was -0.077; in assay [3], 0.047; in assay [4], -0.066; in assay [5], 0.002.

As to RNPS1 (UniProt Q15287), the log2 fold change was 0.014 in assay [1]; -0.003 in assay [2]; 0.06 in assay [3]; 0.036 in assay [4]; 0.016 in assay [5].
